Bioassay records deposited in PubChem by Sanford-Burnham Center for Chemical Genomics.
Shown are actives, neighbours in structure and some others; about 3% of the full set was active somewhere.
SENP6 inh – blocks the human protease SENP6 | Recombinant SENP6 catalytic domain, aminoluciferin luminescence | actives 1.8% (n = 330,000) | inhibition, % at 10 µM;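 active means inhibition above about 50% at the single tested dose, limit read from the data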;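 further: plate controls were DMSO wells with enzyme for no effect and DMSO wells lacking enzyme for full effect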
SENP7 inh – SENP7 protease inhibition | actives 1.5% (n = 330,000) | inhibition, % at 5 µM | AID 434973 | recombinant SENP7, Z-RLRGG-aminoluciferin luminescence, 40 min;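 active means inhibition above about 50% at the single test dose, limit read from the data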;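 further: plate controls were DMSO with enzyme for no effect and no enzyme buffer wells for full effect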
PPC-1+TRAIL kill – compounds killing PPC-1 cancer cells with TRAIL present (potentiator screen, no TRAIL-free arm) | PPC-1 cells + TRAIL, ATPLite viability luminescence | cell killing (% activity), % at 4 µM or 5 µM | actives 0.41% (n = 220,000);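 active means cell killing above 50% in the first pass at 4 µM, then a duplicate retest at 5 µM averaging 50% or more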;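 further: plate controls were cells with TRAIL plus DMSO for no effect and medium-only wells lacking cells for full effect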
SENP8 block-1 – inhibitors of human SENP8 protease; Q96LD8; purified SENP8, Z-RLRGG-aminoluciferin cleavage, luminescence; inhibition, % at 10 µM; actives 1.2% (n = 330,000); AID 2540; in the data active means inhibition above about 50%
Target sequence (Q96LD8 whole entry, looked up): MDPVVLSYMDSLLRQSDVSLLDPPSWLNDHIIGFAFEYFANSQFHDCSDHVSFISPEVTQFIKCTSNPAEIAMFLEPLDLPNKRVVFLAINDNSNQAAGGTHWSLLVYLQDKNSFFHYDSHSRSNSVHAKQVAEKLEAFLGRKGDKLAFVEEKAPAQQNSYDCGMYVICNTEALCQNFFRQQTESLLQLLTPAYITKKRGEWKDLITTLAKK
TRAIL sens C8 – caspase-8 TRAIL sensitization; AID 624354; inhibition (viability loss, TRAIL sensitization), % at 10 µM; actives 1% (n = 360,000); NB7+C8 cells + TRAIL, ATPlite viability luminescence;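 active means compounds causing at least 50% loss of cell viability in the single-dose screen, relative to plate controls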
SENP8 block-2 – inhibitors of human SENP8 protease. Q96LD8. actives 0.64% (n = 360,000). AID 602440. inhibition, % at 20 µM. recombinant SENP8, Nedd8 substrate fluorescence; in the data active means inhibition mostly above about 40%, no sharp cut-off; inactive means mostly below about 27%
SENP8 conf – human SENP8 inhibition, confirmed; inhibition, % at 12.5 µM; actives 40% (n = 6,200); AID 488912; Recombinant SENP8, Z-RLRGG-aminoluciferin luminescence, 60 min; shares compounds with SENP7 inh;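 active means mean inhibition across replicates above about 50%, limit read from the data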
SENP6 confirm – human SENP6 inhibition, confirmed; shares compounds with SENP7 inh; recombinant SENP6, Z-RLRGG-aminoluciferin luminescence; inhibition, % at 12.5 µM; actives 58% (n = 6,200)
SENP7 conf – human SENP7 inhibition, confirmed; shares compounds with SENP7 inh; recombinant SENP7, Z-RLRGG-aminoluciferin luminescence, 40 min; inhibition, % at 12.5 µM; actives 69% (n = 6,200); AID 488917
Casp3 SENP sel – caspase-3 inhibition (SENP selectivity assay) | shares compounds with SENP7 inh | purified caspase-3, Z-DEVD-aminoluciferin luminescence, 60 min | inhibition, % at 12.5 µM | actives 60% (n = 6,200) | AID 488918;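 active means mean inhibition above about 50%, limit read from the data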;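 further: plate controls were enzyme with DMSO for no effect and wells without caspase-3 for full effect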
Target sequence (P42574 28-227 limits assumed): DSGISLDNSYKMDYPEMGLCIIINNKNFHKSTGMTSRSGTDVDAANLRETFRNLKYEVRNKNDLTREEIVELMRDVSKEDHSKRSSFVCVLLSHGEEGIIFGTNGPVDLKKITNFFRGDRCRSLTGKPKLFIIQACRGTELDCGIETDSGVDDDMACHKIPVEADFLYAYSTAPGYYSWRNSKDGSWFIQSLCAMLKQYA
SENP luc ctr – interferes with luciferase luminescence in SENP counter-screen; shares compounds with SENP7 inh; Pre-incubated SENP8/Z-RLRGG-aminoluciferin, luciferase luminescence interference; inhibition, % at 12.5 µM; actives 39% (n = 6,200);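 active means mean inhibition above about 50% when retested at one dose, limit read from the data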;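 further: plate controls were DMSO wells with completed reaction for no effect and substrate without enzyme for full effect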
* hit, by the source's call.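 How the source made its calls, unless noted: active means mean inhibition above about 50% in the one-dose retest (limit read from the data); inactive means the rest.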

For Cc1cccc(/C=N/NC(=O)Cc2ccc(Cl)cc2)c1O the results were SENP6 inh -20.3, SENP7 inh -1.0, SENP8 block-1 16.2, TRAIL sens C8 23.3 and SENP8 block-2 -18.7.
`CCOC(=O)C1C(c2cc(OC)c(OC)c(OC)c2)NC(=S)NC1(O)C(F)(F)F` (centres undefined) gave SENP6 inh -9.8, SENP7 inh -3.0, PPC-1+TRAIL kill 4.9, SENP8 block-1 9.1, TRAIL sens C8 -2.6 and SENP8 block-2 8.9.
`CS(=O)(=O)Nc1ccc(C(=O)Nc2ccc3ccccc3c2)cc1` gave SENP6 inh 37.5, SENP7 inh 57.8*, SENP8 block-1 -1.5, TRAIL sens C8 18.3, SENP8 block-2 1.1, SENP8 conf 4.1, SENP6 confirm 1.3, SENP7 conf 65.2*, Casp3 SENP sel 48.4 and SENP luc ctr 25.0.
O=C1CC(c2ccc3c(c2)OCCO3)Oc2ccc([N+](=O)[O-])cc21 (centres undefined) was read as SENP6 inh 99.4*, SENP7 inh 97.7*, SENP8 block-1 96.4*, TRAIL sens C8 64.0*, SENP8 block-2 20.0, SENP8 conf 44.4, SENP6 confirm 98.5*, SENP7 conf 101.1*, Casp3 SENP sel 50.6* and SENP luc ctr 20.3.
For CCN(CC)S(=O)(=O)c1ccc2oc(Nc3ccccc3)nc2c1 the results were SENP6 inh 54.7*, SENP7 inh 31.1, SENP8 block-1 32.0, TRAIL sens C8 7.9, SENP8 block-2 15.2, SENP8 conf 28.3, SENP6 confirm 24.2, SENP7 conf 70.7*, Casp3 SENP sel 25.1 and SENP luc ctr -1.8.
For Cc1ccc2c(c1)nnn2C1CCN(CC(=O)Nc2ccc(F)cc2)CC1 the results were SENP6 inh -11.7, SENP7 inh -7.4, PPC-1+TRAIL kill 10.5, SENP8 block-1 -8.2, TRAIL sens C8 3.9 and SENP8 block-2 14.4.
For O=C1CCC(/C=C/c2ccccc2)=NN1Cc1ccccc1 the results were SENP6 inh -10.1, SENP7 inh -5.9, PPC-1+TRAIL kill 11.5, SENP8 block-1 -2.7, TRAIL sens C8 -3.6 and SENP8 block-2 -20.3.
CCC(/C=N/NC(=O)C(N)=O)CC was read as SENP6 inh -4.8, SENP7 inh -1.5, PPC-1+TRAIL kill 6.1, SENP8 block-1 -2.8, TRAIL sens C8 2.8 and SENP8 block-2 22.2.
Screening O=C(Cc1cccc(F)c1)Nc1ccc2c(c1)CCC2 returned SENP6 inh -17.7, SENP7 inh -11.5, SENP8 block-1 -11.5, TRAIL sens C8 -5.2 and SENP8 block-2 10.4.
Screening O=c1nc(/C=C/c2ccc(O)c(O)c2)oc2ccccc12 returned PPC-1+TRAIL kill 22.1, TRAIL sens C8 41.9 and SENP8 block-2 -112.8.
COc1cccc(NC(=O)Nc2ccc3c(c2)OCO3)c1 was read as SENP6 inh 72.6*, SENP7 inh 78.9*, SENP8 block-1 54.7*, TRAIL sens C8 29.0, SENP8 block-2 -2.7, SENP8 conf 54.3*, SENP6 confirm 50.7*, SENP7 conf 83.5*, Casp3 SENP sel 74.0* and SENP luc ctr 70.8*.
COc1ccc(OC)c(Nc2cc3ccccc3c(=O)[nH]2)c1 was read as SENP6 inh 94.5*, SENP7 inh 96.7*, SENP8 block-1 88.1*, TRAIL sens C8 5.1, SENP8 block-2 inactive, SENP8 conf 31.0, SENP6 confirm 73.8*, SENP7 conf 41.1, Casp3 SENP sel 10.8 and SENP luc ctr -7.8.
`COC(=O)c1ccc(CSc2nc3ccccc3o2)cc1` gave SENP6 inh 85.3*, SENP7 inh 91.1*, PPC-1+TRAIL kill -4.0, SENP8 block-1 86.7*, TRAIL sens C8 3.3, SENP8 block-2 15.7, SENP8 conf -24.5, SENP6 confirm 90.7*, SENP7 conf 99.9*, Casp3 SENP sel 80.0* and SENP luc ctr 65.1*.
For Cc1[nH]n(-c2ccccc2)c(=O)c1N=Nc1ccccc1C(=O)O the results were SENP6 inh 2.4, SENP7 inh 2.8, SENP8 block-1 1.2, TRAIL sens C8 3.8 and SENP8 block-2 27.1.
For O=C(O)c1ccc(N/N=C/C(Br)=C/c2ccccc2)cc1 the results were SENP6 inh 100.6*, SENP7 inh 83.1*, PPC-1+TRAIL kill -1.5, SENP8 block-1 95.8*, TRAIL sens C8 11.4, SENP8 block-2 -42.2, SENP8 conf 99.1*, SENP6 confirm 100.2*, SENP7 conf 103.1*, Casp3 SENP sel 85.1* and SENP luc ctr 96.5*.
For Cc1ccc(C(=O)Nc2ccc3c(c2)OCO3)o1 the results were SENP6 inh 50.5*, SENP7 inh 32.2, PPC-1+TRAIL kill 27.6, SENP8 block-1 1.5, TRAIL sens C8 18.6, SENP8 block-2 17.3, SENP8 conf 26.2, SENP6 confirm 20.7, SENP7 conf 66.6*, Casp3 SENP sel 77.0* and SENP luc ctr 52.3*.
CC(=O)c1ccc(NC(=O)c2ccc(N3CCCC3=O)cc2)cc1 was read as SENP6 inh -21.2, SENP7 inh -7.7, SENP8 block-1 0.0, TRAIL sens C8 8.0 and SENP8 block-2 2.3.
`CCNc1ccc(C(=O)OC(C(=O)NC(N)=O)C(C)C)cc1[N+](=O)[O-]` (centres undefined) gave SENP6 inh -0.6, SENP7 inh -10.2, PPC-1+TRAIL kill 15.4, SENP8 block-1 3.7, TRAIL sens C8 -19.6 and SENP8 block-2 11.4.
Screening COc1ccc(-c2sc3ccc(N4CCOCC4)cc3c2C#CCCO)cc1 returned SENP6 inh 12.8, SENP7 inh 0.4, SENP8 block-1 1.9, TRAIL sens C8 11.8 and SENP8 block-2 -496.3.
Cc1cc(NC(=O)c2ccc3nccnc3c2)ccc1Br was read as SENP6 inh 32.2, SENP7 inh 35.2, SENP8 block-1 26.0, TRAIL sens C8 23.7 and SENP8 block-2 -7.9.
COC1CCCN(C(=O)c2ccc(OC3CCN(CCc4ccccc4)CC3)cc2)C1 (centres undefined) was read as SENP6 inh 9.2, SENP7 inh 10.0, PPC-1+TRAIL kill 2.4, SENP8 block-1 6.4, TRAIL sens C8 -4.6 and SENP8 block-2 -10.0.
